Bioassay records from PubChem BioAssay.
Mito fusion act: qHTS Assay for Small Molecule Inhibitors of Mitochondrial Division or Activators of Mitochondrial Fusion; S. cerevisiae fusion-defective mutant growth rescue, CellTiterGlo 48 h; Potency, µM (highest dose often 46.1 µM), without a hit: top-dose growth rescue (activation), usual class: activators; 320,000 tested, 0.23% active; AID 485298, 2010; note: % of control where 0% means no effect; nearly all actives have a fitted effect of over 45% in size
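Read-out: ATP-based luminescence (CellTiterGlo, 10 min ambient) reporting growth of fusion-defective ts yeast after 48 hours at 37C on glycerol/ethanol YPEG medium in the presence of compound.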
TDP-43 yeast inh: qHTS of TDP-43 Inhibitors. TDP-43 expressing yeast growth rescue, BacTiter-Glo, 24 h. Potency, µM (series often up to 46.1 µM), for the others: at the highest dose growth rescue (activation), hits mostly activators. 410,000 tested, 1.8% active; note: % of control where 0% means no effect; nearly all actives have a fitted effect of over 50% in size
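Yeast cells expressing TDP-43 under galactose induction are exposed to compounds for 24 hr at 30 deg C. BacTiter-Glo luminescence measures growth, so protective compounds score as activators.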
aSyn rescue: qHTS of alpha-syn Inhibitors; Yeast expressing alpha-synuclein, growth rescue, BacTiter-Glo, 24 h; Potency, µM (series often up to 46.1 µM), for inactives: at the top dose growth rescue (activation), most hits filed as activators; 370,000 tested, 0.14% active; AID 652106, 2013; note: % of control where 0% means no effect; nearly all actives have a fitted effect of over 65% in size
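Readout is rescue of growth in alpha-synuclein-expressing yeast, so inhibitors of toxicity appear as activators. Growth after 24 hr at 30 deg C in galactose medium is quantified by luminescence.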
Abeta rescue: qHTS for compounds that reverse cellular toxicity of Amyloid beta (A-beta) peptide in yeast: Primary Screen | yeast expressing A-beta42, growth rescue, OD600, 48 h; response scale: 0% DMSO, 100% iron-clioquinol control | Potency, µM (doses to about 46.1 µM), most hits filed as activators | 410,000 tested, 0.063% active | AID 1347071, 2019; note: nearly all actives have a fitted effect of over 55% in size
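Yeast A-beta toxicity model in growth medium with pinned compounds, 48 h at 30 C; growth read as absorbance at 600 nm. Normalized to FeCl3/clioquinol equimolar mix (positive) and DMSO (negative).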
FUS suppressor: qHTS for Suppressors of FUS Proteinopathy: Primary screen using FUS-linked yeast assay; AID 1347120, 2019; S. cerevisiae FUS-expressing, growth rescue, OD600, 24 h; Potency, µM (titrated, usually from 76.6 µM), actives largely listed as activators; 390,000 tested, 0.24% active;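 note: plate controls were DMSO vehicle for no effect and reference control for full effect; nearly all actives have a fitted effect of over 55% in size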
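FUS-expressing yeast, raffinose-pregrown, induced in 2% galactose minimal medium at OD 0.005; compounds in a dilution series, 24hr at 30C. Growth restoration read as absorbance at 600 nm. CP55940 positive control, DMSO negative.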
A-T KAP1 phos: qHTS Assay for Identifying a Potential Treatment of Ataxia-Telangiectasia; AID 485349, 2010; F2112 A-T fibroblasts, KAP-1 phosphorylation AlphaLISA; neocarzinostatin DNA damage 30 min before lysis; 320,000 tested, 0.19% active; Potency, µM (doses to about 57.5 µM), for inactives: at the highest dose activation, usual class: activators; note: % of control where 0% means no effect; nearly all actives have a fitted effect of over 45% in size
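hTERT-immortalized A-T patient fibroblasts (F2112), 500 cells/well in OPTI-MEM, 1% FBS, got compounds for 60 min, then NCS for 30 min at 37C. Lysates were then assayed for phospho-KAP-1 by AlphaLISA (anti-pKAP1 donor, anti-KAP1 acceptor beads), 6 hr at 25C.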
Starred values were filed as active, the others as inactive; i = inactive; ? = inconclusive; nt = no result shown. Rows were chosen to be rich in hits. Some 2.4% of all compounds tested hit in one or more screens of this group. Calls come from the whole dose curve; as a rule, active = well fitted curve in the direction sought with a large enough effect; inconclusive = small, poorly fitted or top-dose-only effect, or another doubt; inactive = no such curve, though single readings can be large; an effect the other way counts as inactive or inconclusive. Potency is the fitted concentration of half-maximal effect.

SMILES | Mito fusion act | TDP-43 yeast inh | aSyn rescue | Abeta rescue | FUS suppressor | A-T KAP1 phos
O=C(NCc1cccc(Cl)c1)c1ccc2nc(N3CCOCC3)sc2c1 | 2% | 25µM* | 4% | i | i | 4%
O=C(NCc1ccccc1)C(c1ccc(C(F)(F)F)cc1)n1c(=O)c(-c2cc3ccccc3[nH]2)nc2ccccc21 (stereo not drawn) | nt | 0% | 7.1µM* | ? | ? | nt
O=C(O)CCc1ccc(-c2cccs2)o1 | -1% | ? | 14µM* | i | i | 1%
Cc1ccc(Nc2nc(CSc3nnnn3C)cs2)cc1 | -6% | ? | 0% | i | i | -6%
Fc1ccccc1Cn1c(-c2ccccc2)nc2ccccc21 | nt | 22µM* | nt | i | i | nt
COc1ccc2sc(-c3ccc(N(C)C)cc3)c(C#CCCO)c2c1 | ? | 35µM* | 7% | i | ? | 25µM*
COc1ccc(NC(=O)CC2C(=O)N(c3ccccc3)C(=O)N2CCC2=CCCCC2)cc1 (stereo not drawn) | nt | -1% | nt | i | i | nt
COc1ccc2c(c1)CC(C(=O)NCCCN1CCN(c3cccc(Cl)c3)CC1)CO2 (stereo not drawn) | nt | 19% | nt | i | i | nt
CC[C@@]1(c2cccc(C)c2)C(=O)N(C(=O)OC)N1C(=O)OC | -1% | 19% | 5% | i | i | 16%
CC(C)(C)OC(=O)N1CCC(c2c(C(=O)NCCN3CCOCC3)cnn2-c2ccccc2)CC1 | nt | 2% | nt | i | i | nt
COc1cccc(Nc2ncccc2C(=O)Nc2ccccc2)c1 | ? | 22µM* | -5% | i | i | 5%
O=C(NCCc1ccc(F)cc1)C(=O)NCC(c1ccc2c(c1)OCO2)N1CCOCC1 (stereo not drawn) | nt | 12% | nt | i | i | nt
O=C(OC12CCCN(C1)/C(=C/c1ccc(Cl)cc1)C2)c1ccc(Cl)cc1 (stereo not drawn) | nt | nt | nt | nt | i | nt
CC(C)(C)c1ccc(C(=O)N2CCC(NC(=O)c3ccccc3)CC2)cc1 | 35µM* | 10% | -6% | i | i | 10%
COc1ccc(NC(=O)c2cccc(Oc3ccccc3)c2)cn1 | 8% | 11µM* | 10% | i | i | 4%
O=C(O)CC1CCC(=C(Cl)Cl)C1 (stereo not drawn) | -1% | -8% | 11µM* | i | i | -1%
Cc1c(Cl)cccc1NC(=O)CSc1ncc(S(=O)(=O)c2ccc(C(C)C)cc2)c(=O)[nH]1 | nt | 2% | -10% | i | i | nt
Cc1ccc(CNC(=O)OC(C)(C)C)c(/C=C/S(=O)(=O)NC2CCCC2)c1 | nt | nt | nt | nt | i | nt
COc1cc(NS(=O)(=O)c2ccc(C)cc2)c2ncccc2c1 | -1% | 11µM* | ? | i | i | 5%
CC1CCN(C(=O)CSc2nc(-c3ccc(C(C)C)cc3)no2)CC1 | nt | 18µM* | nt | i | i | nt
COc1cc(/C=C/C(=O)Nc2cc(C(F)(F)F)ccc2Cl)cc(OC)c1OC | 4% | 22µM* | 0% | i | i | 4%
O=S(=O)(c1ccccc1)N1N=C(c2cccs2)CC1c1ccc(Br)cc1 (stereo not drawn) | 9% | -15% | -7% | i | i | -3%
Cc1cccc(C)c1NC(=O)C(c1ccccc1)n1c(=O)c(-c2cc3ccccc3[nH]2)nc2ccccc21 (stereo not drawn) | nt | ? | 0% | ? | i | nt
CC1Oc2ccccc2C(=O)N(CC(=O)c2ccc3c(c2)OCCO3)C1=O (stereo not drawn) | 1% | 18µM* | 25% | i | i | 2%
CCN1C(=O)/C(=C\c2nc3ccccc3c(=O)n2CC)c2ccccc21 | 24% | 13µM* | 6% | i | i | -12%
SMILES | Mito fusion act | TDP-43 yeast inh | aSyn rescue | Abeta rescue | FUS suppressor | A-T KAP1 phos
COc1ccc(C(=O)/C=C(\Nc2ccc(Br)c(C)c2)c2ccc(OC)cc2OC)c(OC)c1 | nt | nt | nt | nt | i | nt
CCCn1c(=S)[nH]c2cc(Cl)ccc21 | -6% | ? | -6% | ? | i | -5%
O=C(O)CN1C(=O)/C(=C/C=C/c2ccccc2)SC1=S | -2% | 12% | 12% | i | i | -5%
Oc1ccc2[nH]cc(CCc3ccccc3)c2c1-c1ccccc1 | nt | nt | nt | nt | i | nt
O=S(=O)(CC1NCc2ccccc21)NC1CCCC1 (stereo not drawn) | nt | nt | nt | nt | i | nt
CCOC(=O)c1sc(=S)n(-c2ccc(Cl)cc2)c1C | 8% | 25µM* | 1% | i | i | -3%
Cc1ccc(S(=O)(=O)N(C(=O)c2ccncc2)c2ccc(OC(=O)c3ccncc3)cc2)c(C)c1 | 2% | 7.1µM* | ? | i | nt | -4%
C/C(C=NNC(=O)c1cc(-c2ccc(C)c(C)c2)n[nH]1)=C/c1ccco1 | nt | nt | nt | nt | i | nt
O=C(NCc1cccc(Cl)c1)c1cccc2c(-c3cccnc3)coc12 | nt | 18µM* | 17% | i | ? | nt
CN(C)/[N+]([O-])=N/Oc1cc(F)c([N+](=O)[O-])cc1[N+](=O)[O-] | nt | nt | -23% | nt | nt | nt
C[C@H]1[C@@H](OC(=O)Oc2ccc([N+](=O)[O-])cc2)CC[C@@]23CCCN2C(=O)CCC[C@@H]13 | nt | nt | nt | nt | i | nt
CC(NC(=O)CCCCCN1C(=O)c2ccccc2C1=O)c1ccc2c(c1)CCCC2 (stereo not drawn) | ? | 27% | -10% | i | i | -1%
CN1C(=O)C2C=CC1C1C(=O)N(c3ccccc3)C(=O)C21 (stereo not drawn) | 6.3µM* | ? | -10% | i | i | nt
CC(C)CNC(=O)OCc1cn(Cc2cc(F)ccc2F)nn1 | nt | nt | nt | nt | i | nt
CCOC(=O)c1sc(=S)n(-c2ccc(OC)cc2)c1C | 1% | 20µM* | -1% | i | i | 21%
COc1ccc(N(C)C(=O)NCc2noc3ccc(C)cc23)c(OC)c1 | nt | 9% | nt | i | i | nt
COc1cc2ccccc2cc1C(=O)N1CCN(c2nc3c(F)cc(F)cc3s2)CC1 | nt | 16µM* | nt | i | ? | nt
O=C(Nc1cccc(-c2csc(Nc3ccccc3)n2)c1)c1ccccc1 | -36% | 6.3µM* | -22% | i | i | 23%
COc1ccc2cc(-c3csc(-c4cccnc4)n3)ccc2c1 | 0% | 22% | 2% | i | i | 0%
